Source: PubChem BioAssay (several laboratories)
DAX1 inh: NR0B1 (DAX1) inhibition | HEK293 Gal4-DAX1 luciferase reporter, luminescence | P51843 | hit rate 0.99% among 340,000 | AID 504766 | inhibition, % at 6.75 µM;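 active means inhibition above the mean over all tested compounds plus 3 SD, cut at about 4.2% in these data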;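 further: 0% = DAX1-transfected cells with DMSO and 100% = empty-vector control cells with DMSO; inhibition shows as a rise in luminescence from relieved DAX1 repression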
AHR activator: human AHR activation; P35869; AHR-responsive luciferase reporter cells, luminescence; activation, % at 5 µM; hit rate 2.5% among 320,000; AID 2796; in the data active means activation above about 47%;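 further: 0% = vehicle wells and 100% = reference agonist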
Target sequence (P35869 whole entry, looked up): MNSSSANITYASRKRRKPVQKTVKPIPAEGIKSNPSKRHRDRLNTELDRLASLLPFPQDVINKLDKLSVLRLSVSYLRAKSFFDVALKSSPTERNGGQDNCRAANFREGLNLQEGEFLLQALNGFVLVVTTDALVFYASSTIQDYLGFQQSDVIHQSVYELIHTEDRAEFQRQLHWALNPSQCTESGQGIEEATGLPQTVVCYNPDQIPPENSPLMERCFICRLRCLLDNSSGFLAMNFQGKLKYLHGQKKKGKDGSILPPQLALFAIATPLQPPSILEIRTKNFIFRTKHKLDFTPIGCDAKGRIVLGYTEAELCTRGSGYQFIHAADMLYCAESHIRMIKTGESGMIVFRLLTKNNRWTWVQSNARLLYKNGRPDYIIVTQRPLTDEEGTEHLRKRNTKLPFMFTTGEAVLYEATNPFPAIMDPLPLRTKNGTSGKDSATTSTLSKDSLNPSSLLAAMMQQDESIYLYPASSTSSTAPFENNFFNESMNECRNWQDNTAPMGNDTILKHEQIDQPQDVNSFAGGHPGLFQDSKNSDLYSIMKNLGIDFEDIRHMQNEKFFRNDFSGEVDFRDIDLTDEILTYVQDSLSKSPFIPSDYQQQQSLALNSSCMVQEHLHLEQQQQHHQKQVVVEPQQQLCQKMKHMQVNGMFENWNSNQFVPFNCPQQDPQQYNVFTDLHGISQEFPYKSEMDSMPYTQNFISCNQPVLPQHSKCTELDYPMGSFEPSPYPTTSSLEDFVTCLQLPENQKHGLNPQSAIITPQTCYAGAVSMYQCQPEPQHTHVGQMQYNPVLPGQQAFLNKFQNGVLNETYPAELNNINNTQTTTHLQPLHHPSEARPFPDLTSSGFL
HSP90 inh: blocks HSP90-mediated luciferase refolding in reticulocyte lysate; Rabbit reticulocyte lysate, luciferase refolding luminescence, 3 h; inhibition, % at 5.6 µM; hit rate 0.91% among 290,000;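 active means inhibition above the screen-wide mean plus 3 SD, computed separately per campaign, cut at about 16% in these data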;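 further: 0% = DMSO wells and 100% = 60 µM geldanamycin wells; inhibitors lower the luminescence because luciferase stays unfolded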
FXN GAA850 act: increases GAA850 frataxin promoter reporter activity. HEK293 lucGAA850 FXN promoter luciferase reporter, 24 h; percent of 10 µM SAHA response. activation, % at 6 µM. hit rate 0.56% among 360,000. AID 540364;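 active means activation above the average of all compounds screened plus 3 SD, cutoff fixed separately per campaign, cut at about 7.5% in these data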;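 further: 0% = DMSO wells and 100% = 10 µM SAHA wells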
HSF1 inh: HSF1 inhibition; activity change, negative = inhibition, % at 7.5 µM (by protocol); AID 2098; NIH3T3-HGL HSE-luciferase, MG132-induced, luminescence 8 h; stronger effect = lower value; hit rate 0.77% among 300,000;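 active means more than half of replicate wells show activity change below -50%, luminescence cut by over half; inconclusive means some wells, but at most half, below -50%; inactive means no replicate well below -50%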;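 further: luciferase reports HSF-1 transcriptional activity via heat shock element; 0% = median of DMSO wells and -100% = zero luminescence signal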
HSF-1 act: increases HSF-1 driven luciferase reporter signal | NIH3T3-HGL HSF-1 luciferase reporter, MG132, 8 h; 100% = twice DMSO control signal | activation, % at 9 µM | hit rate 1.7% among 300,000 | AID 504408;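 active means mean replicate activation of at least 50% with a set share of replicates each reaching 50%; inconclusive means only one of those two conditions met; inactive means mean below 50% and too few replicates reaching it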;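 further: 0% = median of the neutral control wells and 100% = twice that signal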
AHR act cf: human AHR activation, confirmation; AID 2845; hit rate 87% among 2,300; shares compounds with AHR activator; human cells, AHR-responsive luciferase reporter, luminescence; activation, % at 9 µM; in the data active means activation above about 49%;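 further: HepG2 hepatoma cells carrying a DRE-driven firefly luciferase reporter; 0% = vehicle wells and 100% = reference agonist wells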
PXR counter: PXR activation, counter-screen for AHR activators; cell-based PXR reporter, luciferase luminescence; activation, % at 11.6 µM; shares compounds with AHR activator; hit rate 88% among 2,300; AID 434939; in the data active means activation above about 11%;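 further: human hepatoma DPX-2 cells expressing full-length human PXR; 0% = DMSO and 100% = reference agonist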
An asterisk follows results filed as active; ? = inconclusive; · = not tested or not shown. Only some compounds are listed: those with a hit (about 5.9% of all), similar ones and a draw of the others.

SMILES	DAX1 inh	AHR activator	HSP90 inh	FXN GAA850 act	HSF1 inh	HSF-1 act	AHR act cf	PXR counter
CC1CC(C)CN(c2ccc(NS(=O)(=O)c3ccccc3)cc2C(=O)O)C1 (stereo not given)	1	1	-1	1	-2	-6	·	·
CCn1c(=O)c([N+](=O)[O-])c(NCCCn2ccnc2)c2ccccc21	2	101*	-4	0	-15	-33	93*	52*
COc1cccc(C(O)c2ncc(-c3ccc(C(F)(F)F)cc3)[nH]2)c1 (stereo not given)	·	·	·	1	·	·	·	·
C[C@@H]1CN([C@H](C)CO)C(=O)CCCn2cc(nn2)CO[C@H]1CN(C)S(=O)(=O)c1ccc2c(c1)OCCCO2	0	·	·	0	·	·	·	·
O=C(NC1CCCC1)c1c(O)nc2sccn2c1=O	0	85*	·	0	-7	-16	114*	10
Cc1noc(C)c1C(=O)N1CCCC(C(=O)c2cccc(C(F)(F)F)c2)C1 (stereo not given)	0	2	-4	2	4	7	·	·
CC12CCC(=O)N1C(C(=O)Nc1nc3ccc(Cl)cc3s1)CS2 (stereo not given)	2	127*	·	3	6	0	110*	65*
O=C(CCN1C(=O)/C(=C/c2ccccc2)SC1=S)NNC(=O)c1ccncc1	1	120*	-1	0	-1	-11	15	5
COc1ccc(C2CC(c3cccs3)=NN2C(=O)CSc2nc3ccccc3o2)cc1 (stereo not given)	-1	93*	-2	-6	3	-11	50*	45*
N#Cc1c2ccc([N+](=O)[O-])cc2[n+]([O-])n1-c1ccccc1	-2	200*	·	-6	·	·	253*	19*
CCOc1ccccc1NC(=O)c1cccc(NC(=O)CC(c2ccccc2)c2ccccc2)c1	1	-4	-2	-5	0	-4	·	·
COc1cccc(NC(=O)c2oc3ccccc3c2NC(C)=O)c1	2	29	2	4	-4	-4	·	·
COc1ccc(-n2nc3cc(N)c(Br)cc3n2)cc1	5.8*	98*	1	3	7	14	124*	30*
Cc1ccc2sc(NNC(=O)C3COc4ccccc4O3)nc2c1C (stereo not given)	-1	137*	-3	0	·	·	65*	48*
CC(=O)c1c(N2CCOCC2)[nH]c(-c2ccccc2)nc1=S	0	136*	-6	4	0	13	122*	75*
COc1ccc(Br)cc1CN(C)C(=O)CNC(=O)c1ccc2ccccc2c1	-1	8	1	0	5	9	·	·
O=C(NC1CCSc2ccccc21)c1ccc(C(F)(F)F)cc1 (stereo not given)	0	1	-2	0	-11	-11	·	·
COc1ccc(NC(=O)c2cc([N+](=O)[O-])ccc2N2CCCCC2)cc1	0	5	-3	-1	-8	-2	·	·
CCN1C(=NCCOC)N[C@@H](c2cccs2)C(C(=O)OC)=C1C	0	-1	-1	-2	3	-1	·	·
Cc1cc(C)cc(OCC(=O)OC(C)C(=O)Nc2c(C)n(C)n(-c3ccccc3)c2=O)c1 (stereo not given)	1	3	·	0	8	23	·	·
CCCc1ccc2oc(C(=O)N3CCN(CC(=O)NC(C)C)CC3)c(C)c2c1	-1	6	4	0	6	7	·	·
Cc1c(C(=O)O)oc2ccc3c(c12)C(O)CC(C)(C)O3 (stereo not given)	0	0	3	1	-2	-1	·	·
COc1ccccc1NC(=O)c1ccc(SCC(=O)NCc2ccccc2Cl)c([N+](=O)[O-])c1	3	99*	0	0	0	6	120*	135*
COc1ccc(/C=C2\C(=O)OCc3cc(OC)c(OC)cc32)cc1OC	-1	7	2	3	-3	1	·	·
O=C(COC(=O)c1cccc(-n2cnnn2)c1)c1ccc(F)c(F)c1	1	·	·	0	·	·	·	·
SMILES	DAX1 inh	AHR activator	HSP90 inh	FXN GAA850 act	HSF1 inh	HSF-1 act	AHR act cf	PXR counter
O=c1cc(-c2ccccc2)[nH]c2cc(Cl)ccc12	-2	96*	-3	1	-3	-4	64*	23*
COCCCNc1nc2c(-c3ccc(Cl)cc3)nnn2c2ccccc12	0	40	1	3	-11	-31	·	·
N#Cc1c(-c2cccs2)cc(-c2cccnc2)nc1N	0	102*	2	0	2	-15	130*	28*
[O-][n+]1onc2c1CCc1nnc(-c3ccccc3)cc1-2	-1	97*	-1	-2	-1	-1	80*	·
COc1ccc(-c2cnc3ccccc3n2)cc1NC(=O)CNC(=O)c1ccccc1	1	117*	2	1	-3	-11	35	42*
Cc1ccc(C(=O)NCCNc2nc3cc(C)c(C)cc3cc2C)cc1	0	82*	4	3	4	-4	77*	28*
Cc1ccc(NCc2ccccc2OCc2ccccc2F)cc1	1	106*	2	2	-18	-29	82*	36*
COc1ccccc1NS(=O)(=O)c1cccc(NC(=O)c2[nH]c(C)c(C(C)=O)c2C)c1	-2	31	1	1	14	21	·	·
COc1ccccc1-c1cc(C(=O)N2CCCC2)no1	3	-3	3	3	23	42	·	·
COc1ccc(/C=C/C(=O)NC(=S)Nc2ccc(S(=O)(=O)Nc3cc(OC)ncn3)cc2)cc1	·	·	-2	4	·	·	·	·
CCOc1ccc2oc(C(=O)Nc3nccs3)c(C)c2c1	2	107*	·	5	·	·	162*	23*
CC(=O)c1cccc(NC(=O)COC(=O)C2=COCCO2)c1	-1	2	-3	2	-5	-3	·	·
Cn1c(=O)n(CCc2ccccc2)c2ccccc21	0	125*	-3	2	0	-3	111*	40*
C/C(=N\Nc1ccc([N+](=O)[O-])cc1)c1cc2ccccc2o1	0	81*	1	3	12	23	128*	15*
CCCC(=O)N1CCN(c2nc3c(OC)ccc(Cl)c3s2)CC1	0	27	-4	0	5	8	·	·
COc1ccccc1CN(C)C(=O)CSc1nnc(C2CC2)n1C1CC1	2	6	·	0	·	·	·	·
Cn1ccsc1=NC(=O)c1ccc(OC(F)(F)F)cc1	4	98*	-5	3	11	22	109*	24*
CCOCCc1nnc(NC(=O)C2CCN(C(=O)c3ccco3)CC2)s1	-2	0	5	2	-6	-12	·	·
Cc1ccc(-c2nnn3c2nc(Cl)c2ccccc23)cc1	0	·	-1	2	28	49	·	·
O=C(Cc1cccc(NC(=O)C2CCN(C(=O)CCc3ccccc3)CC2)c1)Nc1cccc(C(=O)N2CCCC2)c1	0	0	·	1	·	·	·	·
COc1ccc(Nc2nc3ccccc3n3cnnc23)cc1Cl	-1	4	3	2	-7	-8	·	·
